# In PubChem BioAssay AID1063 (University of Pittsburgh Molecular Library Screening Center, 2008):
# The whole screen tested about 200,000 compounds, of which about 18,000 (9%) were called active. The list comes from a sample in which actives are over-represented; it also holds similar structures and randomly drawn compounds. Unmarked numbers belong to inactive results. Cut-off read from the data, not from the text of the source: active = inhibition above about 50%; inactive = the rest.
# Experiment: antileishmanial activity against promastigotes – primary screen (AID 1063);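 note: promastigotes grown with compound for 44 hours at 28 °C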
# Settings: Leishmania major promastigotes, resazurin fluorescence viability; at 10 µM; hits give high values
row,SMILES,inhibition
1,N=c1c2c3c(sc2ncn1N)CCCC3,-4.1%
2,CCSc1nc2c(c(=O)[nH]1)C(c1cccnc1)C(C(=O)OC(C)C)=C(C)N2 (centres undefined),56% (active)
3,O=C(c1cn2ccccc2n1)N1CCc2c([nH]c3ccccc23)C1c1ccccn1 (centres undefined),13.8%
4,NS(=O)(=O)c1ccc(CCNC(=O)c2ccc(Cl)cc2[N+](=O)[O-])cc1,6.41%
5,COc1ccc(OC)c(NC(=O)CN2CCN(C(=O)c3ccco3)CC2)c1,-1.17%
6,CCC(O)C1CCN(Cc2cn(-c3ccc(OC)cc3)nc2-c2cccc(F)c2)CC1 (centres undefined),30.3%
7,CN(C)c1ccc(/C=C/C(=O)c2ccc(C(C)(C)C)cc2)cc1[N+](=O)[O-],27.1%
8,O=C(NCc1ccco1)C(=O)c1cn(CC(=O)N2CCCCCC2)c2ccccc12,5.44%
9,CCOc1ccc(-c2ccc(SCC(=O)N3CCOCC3)nn2)cc1,-2.79%
10,CC(C)n1c(SCC(=O)Nc2ccccc2N2CCCCC2)nc2c1c(=O)n(C)c(=O)n2C,58.5% (active)
11,O=Cc1cn(Cc2ccccc2)nc1-c1cccnc1,-1.93%
12,COC(=O)c1cc(S(=O)(=O)NC2CCN(Cc3ccccc3)CC2)cn1C,79.3% (active)
13,CCC(C)NC(=O)Cn1nc(C(F)(F)F)c2c1CCC2 (centres undefined),-5.4%
14,Cc1cccc(NC(=S)NC23CN4CN(CN(C4)C2)C3)c1,-0.78%
15,COC(=O)Nc1c(C)n(C)n(-c2ccccc2)c1=O,-8.78%
16,CCOC(=O)c1ccc(N2C(=O)CC(N3CCN(C(=O)c4ccccc4)CC3)C2=O)cc1 (centres undefined),-1.97%
17,CCN1CCN(CC(=O)Nc2sc3c(c2C#N)CCC3)CC1,-1.23%
18,CC(C)c1nc(CNC(=O)CC2C(=O)NCCN2Cc2ccoc2)cs1 (centres undefined),-2.52%
19,Cc1oc2cc([N+](=O)[O-])c(O)c([N+](=O)[O-])c2c1C(=O)c1ccc(Br)cc1,-8.1%
20,COCCC(=O)Nc1ccc2c(c1)CN(C(=O)CCOC)CC2,-5.46%
21,CCOc1ccc(Nc2oc(Cc3ccccc3)nc2C#N)cc1,99.7% (active)
22,COCCOC(=O)C1=C(C)N=c2s/c(=C\c3cccs3)c(=O)n2C1c1cccs1 (centres undefined),7.92%
23,O=C(CCc1ccccc1)Nc1ccc(NC(=O)C2CCCCC2)nc1,6.33%

row,SMILES,inhibition
1,COC(=O)C1=C(C)N(C(C)c2ccccc2)C(=O)/C1=C\c1ccco1 (centres undefined),12.7%
2,CCCN(CC(=O)Nc1ccccc1C)C(=O)c1cc(=O)[nH]c2ccccc12,1.78%
3,COc1ccc(NS(=O)(=O)c2ccc(NC(C)=O)cc2)cc1OC,-3.17%
4,C=CCn1c(N)c(S(=O)(=O)c2cccs2)c2nc3ccccc3nc21,4.67%
5,COc1ccc(OC)c(C2C3=C(N=c4s/c(=C\c5cccc(O)c5)c(=O)n42)c2ccccc2CC3)c1 (centres undefined),75.7% (active)
6,CC(Sc1cccc[n+]1[O-])C(=O)Nc1cccc(S(=O)(=O)N2CCOCC2)c1 (centres undefined),-4.48%
7,Cc1cccc(CCNS(=O)(=O)c2ccc(S(=O)(=O)NC3CCCC3)cc2)c1,68.6% (active)
8,Cc1cc([N+](=O)[O-])ccc1NCc1cccc([N+](=O)[O-])c1,-1.47%
9,Cc1ccc(-n2c(SCC(=O)NCc3ccc4c(c3)OCO4)nnc2-c2cccnc2)c(C)c1,7.56%
10,O=C(Nc1ccc2c(c1)CCC2)c1cccc(S(=O)(=O)N2CCN(c3ccc(F)cc3)CC2)c1,24.5%
11,COc1ccc(CC(NC(C)=O)C(=O)NC2CCN(C(=O)c3ccc(OC)c(OC)c3)CC2)cc1OC (centres undefined),-4.66%
12,Cc1ccc(-c2cc(C(F)(F)F)n3ncc(C(=O)N4CCCCC4c4cccnc4)c3n2)cc1 (centres undefined),89.6% (active)
13,CCOc1cccc(/C=C/c2ccc3ccccc3n2)c1OC(C)=O,66% (active)
14,O=S(=O)(NCCc1ccc(F)cc1)c1cccc2cccnc12,-0.53%
15,Cc1ccc(S(=O)(=O)NNC(=O)Nc2cccc3ccccc23)cc1,34.5%
16,Cc1cc(C)cc(N(C(C)C(=O)Nc2c(C)n(C)n(-c3ccccc3)c2=O)S(C)(=O)=O)c1 (centres undefined),-3.81%
17,Cc1cccc(Cn2c(N3CCN(c4ccccc4)CC3)nc3c2c(=O)n(C)c(=O)n3C)c1,-1.6%
18,COc1cccc(NC(=S)N(CCc2c(C)[nH]c3ccccc23)Cc2ccco2)c1,19.9%
19,CC(=O)Nc1ccc(S(=O)(=O)N2CCN(CCCOc3cc(C)ccc3C)CC2)cc1,72.8% (active)
20,O=C(COC(=O)c1ccccn1)Nc1cccc2ccccc12,-8.4%
21,CC(C)C(NC(=O)c1ccc(Cl)cc1)C(=O)O (centres undefined),27.4%
22,O=C1c2ccccc2C2=Nc3ccccc3SC(c3ccccc3F)C12 (centres undefined),98.3% (active)
23,O=[N+]([O-])c1ccc(C=Nc2ccc(Cl)cc2Cl)s1,100% (active)

row,SMILES,inhibition
1,COc1ccc(N/N=C2/CCCCC2=O)cc1,67.6% (active)
2,O=C(NCc1ccccc1)C1=C[C@H](C2CC2)C[C@H](OCc2ccc(CO)cc2)O1,6.42%
3,Cc1cccc(C)c1N1CCN(S(=O)(=O)N2CCCCC2)CC1,15.9%
4,CCOC(=O)c1cc2n(c1N)-c1ccccc1C2=O,1.96%
5,COc1ccc(C2Nc3ccccc3C(=O)N2c2ccc(Cl)cc2)cc1Cn1cc([N+](=O)[O-])cn1 (centres undefined),53.1% (active)
6,CC(C)c1ccc(N2CCN(C(=O)c3ccccc3NC(=O)/C=C(\C(=O)O)c3ccccc3)CC2)cc1,100% (active)
7,O=C(Cn1c(COc2ccccc2)nc2ccccc21)Nc1cc(Cl)c(Cl)cc1Cl,94.1% (active)
8,Cc1cccc(NC(=O)c2cc([N+](=O)[O-])ccc2N2CCN(C)CC2)c1,-0.64%
9,O=C(COc1ccc2ccccc2c1)N1CCN(C(=O)c2cccs2)CC1,-4.2%
10,Oc1c(C(c2ccccn2)N2CCOCC2)ccc2cccnc12 (centres undefined),5.34%
11,Cc1ccc(C)n1C(Cc1ccccc1)C(=O)O (centres undefined),-7.64%
12,CCN1CCN(C(=O)CCN2C(=O)c3ccccc3C2=O)CC1,4.9%
13,Cc1cc(C)nc(Nc2cc([N+](=O)[O-])ccc2C)n1,2.27%
14,CCOCC(=O)Nc1ncc(S(=O)(=O)c2ccc([N+](=O)[O-])cc2)s1,20.7%
15,COc1ccccc1NC(=O)CSc1nc2sc(C)c(C)c2c(=O)n1Cc1ccco1,7.51%
16,Cc1oc(-c2ccccc2F)nc1CS(=O)(=O)CC(=O)NCCCN(C)C1CCCCC1,2.98%
17,COc1ccc(-n2c(C)nc3c(cnn3-c3ccccc3)c2=O)cc1,-7.18%
18,OC(COCC1COc2ccccc2O1)CN1CCN(c2ccc(F)cc2)CC1 (centres undefined),12%
19,CC(C)n1c(C(O)c2ccccc2)nc2ccccc21 (centres undefined),5.37%
20,CN(C)c1ccc(C=C2C(=O)OC3(CCCC3)OC2=O)cc1,-3.55%
21,COc1cccc(-n2c(SCC(=O)c3c[nH]c4ccccc34)nc3ccccc3c2=O)c1,92.9% (active)
22,O=C(COc1ccccc1[N+](=O)[O-])NC1CC1,-4.5%
23,Cc1ccc(N2C(=O)SC(N(CC(=O)O)c3ccc(C)cc3)C2=O)cc1 (centres undefined),-0.34%
